Laboratory results published in ChEMBL document CHEMBL3988442, “University of Dundee, Small-Polar-MMV Screening Library” (2021).
Screen size: about 48,000 compounds; about 13,000 (27%) showed an effect of 50% or more. This is one part of the list.

The compounds below were run on Wolbachia pipientis (assay: Anti-Wolbachia Cell-Based Screen). Conditions: 5 µM.
Type: functional
Design: scale not given: in the data most compounds retested in dose-response had high values

Row | Structure (SMILES) | Percent Effect [%]
1 | NCC1CN(Cc2cn(CCC(N)=O)c3ccccc23)CCO1 (stereo not given) | -15.16
2 | CC(C)Cc1cc(C(=O)N2CCC(N3CCCC3)CC2)cc(O)n1 | 3.394
3 | CCN1CCN(C2CCN(Cc3nc4ccccc4o3)CC2)C1=O | -0.2621
4 | COc1ccc(C2CCCN2Cc2ccc(S(=O)(=O)N(C)C)o2)cc1 (stereo not given) | 151.6
5 | CSCCNC(=O)C1CCC(=O)N(C2CCCC2)C1 (stereo not given) | -26.76
6 | Cc1c(CNC(=O)NCc2cccc(-n3cncn3)c2)cnn1C | -0.3036
7 | CC1(C)[C@H](Cc2cc(CN3CCCCC3)on2)C[C@@H]1NS(C)(=O)=O | -2.638
8 | CCN(C)CC(=O)N1CCN(Cc2ccccc2)[C@@H]2CS(=O)(=O)C[C@@H]21 | -19.14
9 | Cc1nc(C)n(C2CCCN(C(=O)Cc3cn4ccccc4n3)C2)n1 (stereo not given) | 141.6
10 | COCC(=O)NCCn1nc(-c2cc(C)oc2C)ccc1=O | 96.68
11 | CCOc1cccc(CNc2cncc(-n3cccn3)n2)c1 | 10.28
12 | CN(C(=O)c1ncn2c1CN(C)S(=O)(=O)c1ccccc1-2)C1CC1.O=C(O)C(F)(F)F | 110.5
13 | Cn1cc(C(=O)CC2CCCN2C(=O)c2ccc(Cl)o2)cn1 (stereo not given) | 3.308
14 | Nc1nc(CN2CCOC(Cn3cncn3)C2)nc2ccccc12 (stereo not given) | -0.7232
15 | CCc1nsc(N2CCc3sccc3C2)n1 | 12.97
16 | O=C(c1ccc(-n2cnnc2)cc1Cl)N1CCCC(O)(CO)CC1 (stereo not given) | 1.549
17 | Cc1cnccc1N1CCCN(Cc2ccc(-c3cc[nH]n3)o2)CC1 | 39.38
18 | N#Cc1cccc(N2CCCC3(C2)CN(c2nncs2)CCO3)c1 (stereo not given) | -22.42
19 | CN(Cc1csc(-c2ccccc2)n1)Cc1ncccc1C(=O)O | 4.154
20 | CC(C)C(=O)NC1CCN(Cc2cccc3c2OCCO3)CC1 | 6.757
21 | O=C(c1csc(-c2ccco2)n1)N1CCN2CCCCC2C1 (stereo not given) | -12.72
22 | Cc1ccc(C(=O)N2CCSCC2)cc1NC(=O)NCC1CCC1 | -32.66
23 | Cc1oncc1C(=O)N1CCC2(CCN(Cc3ccccn3)C2=O)C1 (stereo not given) | -15.28
24 | CN(Cc1noc(C2CC2)n1)CC1CCN(CCO)CC1 | 15.04
25 | Cc1nc(CCN(C)C(=O)CCNC(=O)c2ccccc2F)no1 | -9.414
26 | CC(=O)N1CCCC2(C1)CN(c1ncc(C)cn1)CCO2.O=C(O)C(F)(F)F (stereo not given) | -4.18
27 | Cc1cc(C(F)(F)F)nc(C2COCCN2S(C)(=O)=O)n1 (stereo not given) | 108.9

Row | Structure (SMILES) | Percent Effect [%]
28 | Cc1nc(NC(C)C)nc2c1CN(Cc1nccn1C)CC2 | 3.247
29 | Cc1noc2ncnc(NC(CC(C)(C)C)c3cccnc3)c12 (stereo not given) | -8.396
30 | Cc1cc(C(=O)N2CCN(C(=O)CCC3CCCCC3)CC2)n(C)n1 | -12.7
31 | COCc1ccccc1C(=O)NCC(c1c(F)cccc1F)N(C)C (stereo not given) | -0.8203
32 | C1CCN(CCOC2CCNC2)CC1.Cl.Cl (stereo not given) | -5.434
33 | O=C(CO[C@@H]1CC[C@H]2[C@H]1OCCN2c1ncccn1)N1CCCC1.O=C(O)C(F)(F)F | -14.02
34 | Cc1ccc(CN2CCCC3(COCCN(Cc4c[nH]nn4)C3)C2)o1.O=C(O)C(F)(F)F.O=C(O)C(F)(F)F (stereo not given) | -14.33
35 | CCC(Nc1nccc(C2CCCC2)n1)c1ncccc1C (stereo not given) | -9.409
36 | CC(C)c1nc(CCN(C)c2nccc(N3CCCC(O)C3)n2)no1 (stereo not given) | 96.48
37 | Cn1ccnc1CN1CCCN(C(=O)c2ccc(Cl)o2)CC1 | -2.733
38 | CC(C)=Cc1c(-c2ccccc2)ncn1CCN(C)S(C)(=O)=O | -6.043
39 | CCc1ccsc1C(=O)N1CCS(=O)(=O)CC1 | -3.186
40 | CN(C)c1cc(CNC(=O)c2ccc(O)nc2)ccn1 | 121.2
41 | Cc1csc(C(Cc2ccsc2)NC(=O)Cn2cccnc2=O)n1 (stereo not given) | 109.1
42 | COc1cccc(CCn2ccnc2-c2cn(C3CCNCC3)nn2)c1 | 111.7
43 | COCCN1CCC(C)(c2cc(O)[nH]n2)CC1 | 107.8
44 | O=C(NCCCN1CCOCC1)c1cc(-c2ccccc2)[nH]n1 | 93.89
45 | COc1ccc2c(C)c(C(=O)NC3CCCOC3)oc2c1 (stereo not given) | -7.174
46 | CC(C)C(C)NC(=O)Nc1ccccc1CN1CCOCC1 (stereo not given) | -2.62
47 | CNC(=O)C(C)CNC(=O)c1coc(COc2cccc(F)c2F)n1 (stereo not given) | -14.56
48 | CN(Cc1ccco1)C(=O)CN1CCCC(Cn2cncn2)C1 (stereo not given) | 5.962
49 | Cc1ccc(CNS(=O)(=O)CCCC#N)cc1F | 111.5
50 | COc1c(C2CCCN2C(=O)c2cnc(C)cn2)c(C)nn1C (stereo not given) | 86.16
51 | Cc1cc2ccccc2n1CCC(=O)N1CCCC(O)(CN(C)C)CC1 (stereo not given) | -7.968
52 | O=C(NCc1cc[nH]n1)NCC(O)COc1cccc(F)c1 (stereo not given) | -0.04004
53 | O=C(c1coc2ccccc12)N1CCCC(O)(CO)CC1 (stereo not given) | -11.92
54 | Cc1cc2cccc(C(=O)N3CCOC4(CNCCOC4)C3)c2o1 (stereo not given) | -17.55

Row | Structure (SMILES) | Percent Effect [%]
55 | CCc1cnccc1C(=O)NC1CCN(C(=O)C2CCCCC2)CC1 | 87.11
56 | O=C(NC1CCCCC1)c1ccc(Oc2ccc3nncn3n2)cc1 | 113.3
57 | O=C(c1ccncc1)N1CC[C@@H](O)[C@@H](O)[C@H](N2CCC(F)(F)CC2)C1 | 113.1
58 | COc1ccc(Br)cc1NCC(=O)NC(C)(C#N)C1CC1 (stereo not given) | 14.48
59 | CN1CCN(C(=O)N2CCCC2)Cc2cccnc21 | -1.039
60 | Cc1ccc(N2CCN(C(=O)C3CN(C)C(=O)N3)CC2=O)cc1 (stereo not given) | 99.53
61 | Cc1csc(N2CCCN(C(=O)C3(C#N)CCCCC3)CC2)n1 | -2.808
62 | Cc1ccn(Cc2nc(C(C)OCC(C)C)no2)c(=O)c1 (stereo not given) | 12.04
63 | O=C(O)C(F)(F)F.O=C1CC[C@]2(CC[C@@H](NCc3ccc4c(c3)OCO4)CC2)N1 | -34.14
64 | CC(C)C1CN(C(=O)c2ccncc2)CCS1 (stereo not given) | -8.547
65 | CCOCc1nc(-c2cccc(OC)c2OC)n(C2CCN(C)CC2)n1 | 115.7
66 | CC(C)COc1cncc(NCC(O)c2ccco2)n1 (stereo not given) | 9.809
67 | Cc1cnc(C)c(-c2cccc(-c3ccn(CCN4CCCC4)n3)c2)n1 | 7.439
68 | CN(CC(=O)Nc1nncs1)CC1CCCN1c1cccnn1 (stereo not given) | -0.3075
69 | Cc1ccccc1Oc1ncccc1CNC(=O)Cn1cccnc1=O | -3.943
70 | CN(CCCNC(=O)N1CCCC1c1ccsc1)c1ccccn1 (stereo not given) | 7.927
71 | COc1ccc(C(=O)O)cc1-c1cccc(C(C)N(C)C)c1 (stereo not given) | -0.7125
72 | CCc1ccc(CN2CCC3(CCCN(C(=O)c4cnccn4)C3)C2)o1.O=C(O)C(F)(F)F (stereo not given) | 23.64
73 | CCC(NC(=O)C1CCN(S(C)(=O)=O)CC1)c1ccc(OC)c(C)c1 (stereo not given) | -3.123
74 | CC(CNC(=O)c1cnccn1)Oc1cccc(Br)c1 (stereo not given) | -3.895
75 | CN1CCC(c2cccc(NCc3nccn3C)n2)CC1 | 108.8
76 | CN(C)CCN1CCOCC2(C1)CN(Cc1nccs1)CCO2.O=C(O)C(F)(F)F.O=C(O)C(F)(F)F.O=C(O)C(F)(F)F (stereo not given) | -2.784
77 | N#Cc1cccc(CNC(=O)C2=NN(c3ccccc3)C(=O)CN2)c1 | -6.333
78 | O=C(c1cscn1)N1C[C@@H]2[C@@H](C1)OCC(=O)N2CC1CCCC1 | -7.986
79 | COc1ccc2c(ccn2CCC(=O)O)c1 | -1.885
80 | CS(=O)(=O)CC(=O)N1C[C@@H]2CN(Cc3ccoc3)CCO[C@@H]2C1 | -2.254
81 | COc1cc(CNCc2ccnc(N3CCOCC3)c2)cc(OC)c1 | 97.96

Row | Structure (SMILES) | Percent Effect [%]
82 | CN(C)CC1CN(CCOc2cccc(C#N)c2)CCO1 (stereo not given) | 0.1863
83 | Cc1cc(N2CCCCCC2)n2nc(C)c(C)c2n1 | -8.895
84 | COC(=O)CN1CC(c2nc(Cc3ccccc3)no2)C1.O=C(O)C(=O)O | -2.345
85 | COCCn1cncc1CN1CCCC(C)(c2ccccc2)C1 (stereo not given) | -12.89
86 | CN(C)c1ccc(-c2noc([C@@H]3CCCN3)n2)cn1 | 4.635
87 | Cc1cccc(-c2nccnc2C2CCCN(C)C2)c1C (stereo not given) | 89.85
88 | C[C@H](c1ccc(F)cc1)n1c(C2CCC2)n[nH]c1=O | 13.77
89 | CCN(Cc1noc(CC(C)C)n1)Cc1ccccc1OCC(=O)O | 3.118
90 | CC(C)NC(=O)COc1nc(C(C)(C)C)no1 | -1.58
91 | Cc1occc1C(=O)N1CCc2c(CNS(C)(=O)=O)cncc2C1.Cl | 99.94
92 | O=C(NC1CC1)N1Cc2[nH]nc(COCC3CC3)c2C1 | -7.793
93 | Cc1ccc(CNC(C)c2ccc3[nH]c(=O)[nH]c3c2)s1 (stereo not given) | 0.5584
94 | CCN(CC)Cc1cc(=O)n2c(n1)CN(C(=O)c1ccc[nH]1)CCC2 | 89.92
95 | Cc1nn(-c2ccccc2)c2nc(C(C)(C)CN3CCN(C)CC3)[nH]c12 | 102.6
96 | Nc1nc(CCC(=O)N2CCOC(CC3CCCCC3)C2)cs1 (stereo not given) | -4.495
97 | CC(=O)c1cnc(NCC2OCCc3ccccc32)nc1C (stereo not given) | 8.592
98 | CCOc1cc(CNCc2nc(C)cc(=O)[nH]2)c(Cl)cc1OC(C)C | -17.65
99 | COc1ccc(-n2ccc(CNCc3cccc(OC)c3)n2)cc1 | -0.2636
100 | Cc1nc(C(=O)N2CCN(c3ncccn3)[C@@H]3CS(=O)(=O)C[C@@H]32)cs1 | -1.503
101 | O=C1CCC2(CCCO2)CCN1Cc1noc(C2CCCC2)n1 (stereo not given) | 15.53
102 | N#Cc1ccccc1CN1CCCC(c2nccn2CC2CC2)C1 (stereo not given) | 7.864
103 | Cc1ccccc1OCCSc1nnc(CC2CCS(=O)(=O)C2)n1C (stereo not given) | 3.275
104 | Cc1cnn(CC2CCCCN2CCC(=O)Nc2cc(C)on2)c1 (stereo not given) | 2.664
105 | COc1ccc(CNc2cnn(CC(F)F)c2)cc1 | 98.47
